Source: PubChem BioAssay AID720504 (National Center for Advancing Translational Sciences (NCATS), 2013)
The whole screen tested about 360,000 compounds, of which about 10,000 (2.8%) were called active. Another 4% or so got no clear call; they are omitted. Shown is part of a subset that was picked to be rich in actives. Unmarked numbers belong to inactive results. The call rests on the fitted dose curve; in most records, active means well fitted inhibition curve with a large enough effect; inconclusive means small, poorly fitted or top-dose-only effect; inactive means flat fitted curve, though single readings scatter.

Biological target: Serine/threonine-protein kinase PLK1 (Homo sapiens) (UniProt P53350)
Sequence (P53350 whole entry, looked up, the tested form may be a part): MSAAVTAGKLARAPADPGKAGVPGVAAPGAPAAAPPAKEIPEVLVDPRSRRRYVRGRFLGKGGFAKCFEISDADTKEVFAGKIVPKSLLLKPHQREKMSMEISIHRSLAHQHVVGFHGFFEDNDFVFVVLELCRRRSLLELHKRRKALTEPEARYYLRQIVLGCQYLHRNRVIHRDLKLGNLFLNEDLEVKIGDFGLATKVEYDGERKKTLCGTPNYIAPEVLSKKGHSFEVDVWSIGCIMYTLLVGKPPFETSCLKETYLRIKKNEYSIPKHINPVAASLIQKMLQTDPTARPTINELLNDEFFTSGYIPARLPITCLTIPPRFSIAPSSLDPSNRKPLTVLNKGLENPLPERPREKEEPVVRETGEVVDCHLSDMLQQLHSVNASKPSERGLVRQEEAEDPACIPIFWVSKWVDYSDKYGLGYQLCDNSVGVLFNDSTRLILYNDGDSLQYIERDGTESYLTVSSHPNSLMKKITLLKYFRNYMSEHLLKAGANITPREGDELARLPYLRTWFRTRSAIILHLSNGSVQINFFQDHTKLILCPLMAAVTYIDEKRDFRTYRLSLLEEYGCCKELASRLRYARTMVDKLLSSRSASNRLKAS
Test: qHTS for Inhibitors of PLK1-PDB (polo-like kinase 1 - polo-box domain): Primary Screen; further: nearly all actives have a fitted effect of over 65% in size; on max response, negative = inhibition: series mostly up to about 57 µM
Details: Plk1 PBD binding of FITC phosphopeptide, fluorescence polarization
On the % scale 0 is the no-effect control and ±100 the full control effect; potency means the concentration at half of the fitted maximal effect.

| SMILES | max response, negative = inhibition | Potency |
| --- | --- | --- |
| CCOC(=O)NNC(=O)c1ccc(Cl)cc1 | -5.54% | – |
| CCCCC(=O)NC(c1ccc(OC)c(OC)c1)c1ccc2cccnc2c1O (stereo not given) | -4.18% | – |
| O=C(NC1CCN(C(=S)Nc2ccc(Cl)cc2)CC1)C1CCCCC1 | -11.1% | – |
| O=C(c1ccc(CSc2ccccc2)cc1)N1CCCCCC1 | -2.73% | – |
| O=S(=O)(NCc1ccccc1)c1ccc(S(=O)(=O)N2CCCC2)cc1 | – | 26.7 µM (active) |
| COCCNC(=S)c1ccc(OC)cc1 | – | 26.7 µM (active) |
| N#Cc1ccc(OCC(=O)Nc2nc(-c3ccccn3)cs2)cc1 | – | 8.44 µM (active) |
| COCCCNC(=O)CN1CCN(Cc2ccccc2Cl)C1=O | -7.04% | – |
| Cc1ccccc1CSc1nnc(-c2ccccc2)c(=O)[nH]1 | -22.2% | – |
| Cc1ccc(S(=O)(=O)N2C[C@@H](C)[C@]3(C2)[C@H](O)[C@H](OC(=O)NCc2ccccc2)C[C@H]2C(=O)N(c4ccccc4)C(=O)[C@H]23)cc1 | -4.82% | – |
| Cc1cc(C)cc(NC(=O)CN2C(=O)c3ccccc3C2=O)c1 | -3.07% | – |
| CCOc1ccc(OCC)c(NC(=O)CCS(=O)(=O)c2ccc(C)cc2)c1 | -5.07% | – |
| COCCCn1cc(CN2CC(N(C)C)CS2(=O)=O)nn1 (stereo not given) | 2.09% | – |
| CSc1ncc(C(=O)NCCCc2ccccc2)c(C)n1 | -4.81% | – |
| CCCCNC(=O)C1CCC(CNS(=O)(=O)c2ccc(NC(C)=O)cc2)CC1 (stereo not given) | -1.34% | – |
| CC(C)C[C@H]1CNC(=O)C(=O)N1C[C@H]1CCCN1C[C@H](Cc1ccc(O)cc1)N1C[C@H](CC(C)C)N(CC2CCCCCC2)C(=O)C1=O | -0.278% | – |
| O=C(O)CCn1cc(/C=C/C(=O)c2ccc(Cl)cc2)c(-c2cccc(Br)c2)n1 | – | 21.2 µM (active) |
| COc1ccc(NC(=O)CCCOc2ccc(C(C)=O)cc2)cc1S(=O)(=O)N1CCCCC1 | 2.7% | – |
| O=C(Nc1ccc(S(=O)(=O)N2CCCCC2)cc1)C1CC(=O)N(c2ccc(F)cc2)C1 (stereo not given) | -7.84% | – |
| N#Cc1cc([N+](=O)[O-])ccc1Oc1cccc(/C=N/NC(=O)c2ccc(Cl)cc2)c1 | 0.641% | – |
| Cc1cccc(N2CCN(C(=O)c3ccccc3NC(=O)C3CCCCC3C(=O)O)CC2)c1 (stereo not given) | -5.42% | – |
| COc1ccc(NC(=O)C2C3C=CC(C3)C2C(=O)NCc2ccccn2)c(OC)c1 (stereo not given) | – | 26.7 µM (active) |

| SMILES | max response, negative = inhibition | Potency |
| --- | --- | --- |
| Cc1sc2ccccc2c1CNC[C@H]1O[C@@H](n2ccc(=O)[nH]c2=O)[C@H](O)[C@@H]1O | 2.69% | – |
| CCOc1ccc(CCN2C(=S)N([C@@H](CC(C)C)CN3CCC[C@@H]3CN3C(=S)NC[C@@H]3Cc3ccc(O)cc3)C[C@@H]2Cc2ccc(O)cc2)cc1 | 5.13% | – |
| COC(=O)[C@@]12C[C@@H](CC(=O)NCCCCc3ccccc3)C(=O)N(Cc3ccccc3)C1=CCC(C)(C)C2 | -7.29% | – |
| CCOC(=O)c1c(NC(=O)C2(C)Cc3ccccc3C(=O)O2)sc2c1CCCC2 (stereo not given) | – | 23.8 µM (active) |
| O=C(CSC1=NCCS1)Nc1nc(-c2ccccc2)cs1 | -11.4% | – |
| CCOc1ccc(-c2cc(C(=O)N/N=C/c3ccc(O)cc3)c3ccccc3n2)cc1 | 1.12% | – |
| CC1(C(=O)NCc2ccco2)Cc2c(-c3ccc4c(c3)OCO4)ccnc2O1 (stereo not given) | -5.07% | – |
| CS(=O)(=O)c1ccc(C(=O)NNC(=O)c2cccs2)cc1 | -0.622% | – |
| c1nc(COc2nsnc2N2CCOCC2)cs1 | -14.8% | – |
| CCCNC(=O)C1(C)CCN(C(=O)c2cc(F)ccc2C)C1 (stereo not given) | -7.98% | – |
| Fc1ccc(/C=N/n2c(COc3ccccc3)n[nH]c2=S)cc1 | – | 23.8 µM (active) |
| C[C@@H]1CN([C@H](C)CO)C(=O)CCCn2nncc2CO[C@@H]1CN(C)C(=O)OCc1ccccc1 | -21.8% | – |
| CN(C)/C=C1\C=C(c2ccccc2)OC1=O | -6% | – |
| CC1Cc2ccccc2N1C(=O)CSc1nnc(-c2ccc(S(=O)(=O)N3CCCC3)cc2)n1C (stereo not given) | -7.29% | – |
| CN(C)CCn1c(=S)[nH]c2ccc(Cl)cc2c1=O | -5.51% | – |
| CCCCN(CC)CCCNC(=O)CS(=O)(=O)Cc1nc(-c2cccc(OC)c2)oc1C | 0.434% | – |
| O=C(Nn1cnnc1)c1ccc([N+](=O)[O-])cc1 | -3.8% | – |
| CCn1c(=S)sc2c(=O)n(CC(=O)Nc3cccc(Br)c3)c(C)nc21 | 5.75% | – |
| Cc1cc2c3ccccc3[nH]c(=O)n2n1 | -0.899% | – |
| Nc1ncnc2c1ncn2[C@@H]1O[C@H](C(=O)N2CCSC2)[C@@H](O)[C@H]1O | -1.36% | – |
| c1ccc2sc(NN=C3CCCC3)nc2c1 | – | 26.7 µM (active) |
| CC(=O)c1cccc(NC(=O)C2COc3ccccc3O2)c1 (stereo not given) | 2.4% | – |

| SMILES | max response, negative = inhibition | Potency |
| --- | --- | --- |
| C=CCC(NC(=O)Cc1ccccc1)C(=O)NCCC (stereo not given) | -11.6% | – |
| COc1ccc(-c2ccc(C(=O)NC(C)C)c3occc23)c(C)c1 | -5.99% | – |
| COc1cc(OC)c(C(=O)NCc2ccc3c(c2)OCO3)cc1OC | -15% | – |
| CSc1ncnc2c1ncn2CCCNCC1CCCCC1 | 2.12% | – |
| O=C(Nn1c(SCc2ccc([N+](=O)[O-])cc2)nc2ccccc2c1=O)c1ccc(F)cc1 | -14.4% | – |
| CC(C)(C)c1nnc(NC(=O)C2c3ccccc3Oc3ccccc32)s1 | – | 2.67 µM (active) |
| Cc1cc(C(F)(F)F)nc(SCC(=O)Nc2nccs2)n1 | -4.23% | – |
| O=C(CSc1nc2[nH]ncc2c(=O)[nH]1)Nc1ccc(F)cc1 | -1.42% | – |
| C[C@@H]1CN([C@@H](C)CO)C(=O)CCCn2nncc2CO[C@H]1CN(C)Cc1ccc(C(F)(F)F)cc1 | -1.98% | – |
| Cc1ccc2nc(N3C(=O)C(O)=C(C(=O)c4ccco4)C3c3cccc(O)c3)sc2c1 (stereo not given) | – | 18.9 µM (active) |
| COc1ccc(CN2CCC(C)(Oc3cccc(F)c3)C2)c2ccccc12 (stereo not given) | -19.3% | – |
| O=C(Cn1cnc2c(OCc3ccccc3)ncnc21)NCCCn1ccnc1 | -12.9% | – |
| CCOC(=O)N1C(=O)C[C@](Sc2ccc(C)cc2)(C(=O)OC)[C@H]1c1ccccc1 | -3.98% | – |
| COc1cccc(NC(=O)CCc2nnc3ccc(N4CCC(C)CC4)nn23)c1 | – | 26.7 µM (active) |
| CC(C)Oc1cc(F)ccc1-c1cc(C(=O)Nc2ccc(F)cc2)[nH]n1 | -4.13% | – |
| COc1ccccc1NC(=O)C1=C(C)NC(=O)NC1c1ccc(C)s1 (stereo not given) | -4.66% | – |
| CCc1nc2c(OCCOc3ccccc3)cccn2c1N(C)C(=O)c1ccc(OC)cc1 | -8.42% | – |
| OCC1OC(n2cnc3c(N4CCCC4)ncnc32)C(O)C1O (stereo not given) | -0.393% | – |
| NC(c1csc(NC(=O)Nc2ccccc2Oc2ccccc2)n1)c1ccccc1Cl (stereo not given) | 0.513% | – |
| CCN(C(=O)CN1CCN(Cc2ccccc2)CC1)c1c(N)n(Cc2ccccc2)c(=O)[nH]c1=O | – | 23.8 µM (active) |
| CC1(C(=O)Nc2cccnc2)Cc2c(-c3ccccc3)ccnc2O1 (stereo not given) | -6.2% | – |
| Cc1cccc(N2C(=O)SC(SC(=Nc3ccccc3)Nc3ccccc3)C2=O)c1 (stereo not given) | – | 15 µM (active) |

| SMILES | max response, negative = inhibition | Potency |
| --- | --- | --- |
| COC(=O)C[C@H]1C[C@@H]2c3cc(NC(=O)Nc4ccccc4)ccc3O[C@@H]2[C@@H](CO)O1 | 0.628% | – |
| COC(=O)[C@@]12C[C@@H](CC(=O)N3CCCCC3)C(=O)N(Cc3ccc4c(c3)OCO4)C1=CCC(C)(C)C2 | 2.15% | – |
| Cc1ccc(-c2nc3c(Cl)cc(C(F)(F)F)cn3c2Cc2cccc(Cl)c2)cc1 | 4.46% | – |
| CN(C)CCNC(=O)c1cccc(-c2cnc3c(NC=O)cc(-c4cccc(C(F)(F)F)c4)cn23)c1 | -13.6% | – |
| CCCOc1ccc(F)cc1-c1cc(C(=O)NCc2ccc(F)cc2)[nH]n1 | -11.9% | – |
| COC(=O)c1cn(C(=O)c2ccc(Cl)cc2)c2ccccc12 | -5.55% | – |
| O=C1CC[C@H](O)CCN1[C@H](CSc1ccc(Br)cc1)Cc1ccccc1 | – | 11.9 µM (active) |
| COc1cccc(NC(=O)CCNS(=O)(=O)c2ccc3c(c2)oc(=O)n3C)c1 | -5.8% | – |
| Cc1ccc(NC(=O)O/N=C/c2cccc([N+](=O)[O-])c2)cc1 | -16.5% | – |
| COC(=O)c1ccc2nc(-c3ccc(C)cc3)c(Cc3ccc(OC)cc3C)n2c1 | -3.95% | – |
| Cc1nc2c(OCC(=O)C(C)(C)C)cccn2c1N(C)Cc1cccs1 | -10% | – |
| CN(Cc1cn(Cc2ccc(C(F)(F)F)cc2)nn1)C1CN(Cc2cn(Cc3ccc(C(F)(F)F)cc3)nn2)S(=O)(=O)C1 (stereo not given) | -2.76% | – |
| CCOC(=O)N1CCN(C(=O)C2CC(c3ccc(F)cc3)=NO2)CC1 (stereo not given) | -12.9% | – |
| CCCOc1ccc(Cn2c(O)cc(=O)[nH]c2=O)cc1 | -26.3% | – |
| Cc1cc(Nc2ccc(C)c(C)c2)n2ncnc2n1 | -12.1% | – |
| OCCN1CCN(C(=S)c2ccc(-c3ccccc3)cc2)CC1 | – | 4.74 µM (active) |
| O=C(COc1ccc(S(=O)(=O)N2CCCC2)cc1[N+](=O)[O-])N1CCCCC1 | 0.94% | – |
| CCn1c(SCC(=O)Nc2ccc(S(=O)(=O)Nc3onc(C)c3C)cc2)nnc1-c1ccccc1 | 3.27% | – |
| CCc1ccc(OC2(C)CCN(CCOc3ccc(C)cc3)C2)cc1 (stereo not given) | 0.495% | – |
